Only some compounds are listed: those with a hit (about 3.4% of all), similar ones and a draw of the others.
PLC-gamma1 inh – inhibitors of human phospholipase C gamma1; P19174; purified PLC-gamma1, fluorogenic substrate, fluorescence; inhibition, % at 12.2 µM; hit rate 0.84% among 370,000; AID 720700; in the data active = inhibition above about 9.5%
sPLA2-III inh – Inhibits HGIII-sPLA2 liposome hydrolysis, primary screen; QFRET BODIPY PC-A2 liposome hydrolysis, fluorescence; AID 743126; Q9NZ20; inhibition, % at 12.2 µM; hit rate 0.56% among 370,000;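 active = inhibition above mean plus 3 SD of compounds lying within the high and low control bounds, cut at about 19% in these data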
PLCb3 inh – blocks human PLC-beta3 enzyme activity. Q01970. Purified PLC-beta3, fluorogenic substrate, fluorescence. inhibition, % at 12.2 µM. hit rate 0.18% among 370,000. AID 720704; in the data active = inhibition above about 11%
ADAM17 inh – ADAM17 inhibition, QFRET primary screen | P78536 | recombinant ADAM17, EDANS/DABCYL FRET peptide cleavage | inhibition, % at 6.95 µM | hit rate 0.83% among 370,000 | AID 720648;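 active = inhibition above the mean of compounds lying between control limits plus 3 SD, set per campaign, cut at about 8.5% in these data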
proKLK7 act – activators of human kallikrein-7 zymogen; hit rate 0.9% among 370,000; P49862; activation, % at 7 µM; purified proKLK7, EDANS-DABCYL substrate fluorescence; 100% is mature enzyme control, 0% vehicle;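 active = activation above the mean of all tested compounds plus 3 SD, computed per campaign excluding outliers beyond control limits, cut at about 13% in these data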
ADAM10 inh – inhibitors of human ADAM10. O14672. recombinant ADAM10, EDANS/DABCYL FRET peptide cleavage, 3 h. inhibition, % at 7 µM. hit rate 0.62% among 370,000. AID 720582;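 active = inhibition above a per-campaign cutoff equal to the mean of compounds falling between control-based bounds plus 3 SD, cut at about 20% in these data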
proKLK7 act conf – proKLK7 activation, confirmation | shares compounds with proKLK7 act | purified proKLK7, EDANS-DABCYL substrate fluorescence; scaled: vehicle 0, mature enzyme 100 | activation, % at 7 µM | hit rate 68% among 3,200 | AID 686949;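 active = activation, as change over the incubation, above the mean of all tested compounds plus 3 SD, cut at about 13% in these data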
EDANS interfere – optically interferes with EDANS-DABCYL signal, flagging KLK7 hits; shares compounds with proKLK7 act; EDANS-DABCYL substrate fluorescence interference, no enzyme, 4 h; solvent 0%, active enzyme control 100%; activation, % at 7 µM; hit rate 80% among 3,200;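 active = activation above the all-compound mean plus 3 SD, ignoring values outside control-based bounds, cut at about 4.8% in these data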;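 note: value is the 4 h activation minus the activation read at time zero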
EDANS interf – EDANS fluorescence interference in dose response, no enzyme. shares compounds with proKLK7 act. hit rate 20% among 250. EDANS-DABCYL peptide fluorescence interference. AID 720493. EC50, µM;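 active = compounds that raise the fluorescence signal in this interference counterscreen, with EC50 at or below 10 µM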;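 note: intact quenched peptide substrate alone read at 355 nm excitation and 520 nm emission; signal is fluorescence gain from T0 to T4 after four hours at room temperature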
Large screens that a line does not name were inactive (follow-up assays come after a bar, where shown).

O=C(c1cccc(Cl)c1)N1CCN(c2ccc3c(c2)C2CC3CCN2C(=O)OCc2ccccc2)CC1 (stereo not given)	none
O=C(NCC1CC1)c1ccc(Nc2nc3ccc(Br)cc3[nH]2)cc1	none
CC(C)OC(=O)CC(=O)CSc1nc2c(cc1C#N)CCC2	proKLK7 act 22 | proKLK7 act conf 90 | EDANS interfere 92
O=C(C1CCCN(S(=O)(=O)c2ccc([N+](=O)[O-])cc2)C1)N1CCN(Cc2ccccc2)CC1 (stereo not given)	none
COc1cc(NC(=O)c2ccco2)c(OC)cc1NC(=O)CCC(=O)Nc1cc(C)ccc1C	proKLK7 act 31 | proKLK7 act conf 14 | EDANS interfere inactive | EDANS interf inactive
CCOc1cccc(/C=N\NC(=O)Cc2cccs2)c1O	none
COc1ccc(N(C)C(=S)Nc2ccc3nc(C)c(C)nc3c2)cc1	proKLK7 act 14 | proKLK7 act conf inactive | EDANS interfere 15
CC(COc1ccc(CC#N)cc1)CN1CCC(C(O)(c2ccccc2)c2ccccc2)CC1 (stereo not given)	none
COc1ccc([C@@H]2[C@@H]3C(=O)N(C(C)(C)C)C(=O)[C@@H]3[C@]3(Cc4ccccc4)C(=O)N(c4ccc(C(F)(F)F)cc4)C(=O)N23)cc1	none
CCCC1CCC2(CC1)CCC2OC(=S)Nc1cccc(I)c1 (stereo not given)	none (no result: proKLK7 act)
O=c1c(-c2ccc3c(c2)OCCO3)coc2c(CN3CCOCC3)c(O)ccc12	proKLK7 act 13 | proKLK7 act conf 21 | EDANS interfere 19
COC(=O)C1=CNC=C(C(=O)OC)C1c1ccccc1Cl	proKLK7 act 65.6 | proKLK7 act conf 64.9 | EDANS interfere 75.3
CCOC(=O)CC(=O)CSc1nc2c(cc1C#N)CCCCCC2	proKLK7 act 13 | proKLK7 act conf 60 | EDANS interfere 58
N#Cc1c(N2CCOCC2)nc(N)c2c(N)nc3c(c12)CC(CCl)O3 (stereo not given)	proKLK7 act 73 | proKLK7 act conf 76 | EDANS interfere 19 | EDANS interf inactive
O=c1cc(CN2CCN(Cc3ccccc3)CC2)c2ccc(O)cc2o1	proKLK7 act 71.0 | proKLK7 act conf 65.5 | EDANS interfere 72.4
COc1ccc(-n2nc3ccc(N)cc3n2)cc1	proKLK7 act 99 | proKLK7 act conf 77 | EDANS interfere 82
COC(=O)C[C@H]1CC[C@@H]2[C@H](COc3ccc(NC(=O)c4cnccn4)cc3C(=O)N2C)O1	none
CC1CN(Cc2cc(=O)oc3cc(O)ccc23)CC(C)O1 (stereo not given)	proKLK7 act 45.8 | proKLK7 act conf 66.6 | EDANS interfere 67.1
COc1ccc(-c2cn3cccnc3n2)cc1NC(=O)c1cc(OC)c(OC)c(OC)c1	none
O=C1NN(c2ccccc2)C(=O)/C1=C/c1ccc(Sc2ccc(Cl)cc2)o1	none
CC(C)Cn1c(N)c(C(=O)NCCN2CCOCC2)c2nc3ccccc3nc21	proKLK7 act 56.5 | proKLK7 act conf inactive | EDANS interfere inactive
Cc1cc(NCCO)c2cc(O)ccc2n1	proKLK7 act 80.6 | proKLK7 act conf 63.7 | EDANS interfere 68.6
COc1ccc(NC(=O)C(CCCCNC(=O)OC(C)(C)C)NC2(C(=O)NCCc3c[nH]c4ccccc34)CCCCC2)cc1 (stereo not given)	none (no result: proKLK7 act)
Cc1ccccc1C(=O)NC1CCCCN(Cc2cccc(Cl)c2)C1=O (stereo not given)	none
O=C1c2ccccc2NC(c2ccc(-c3cccs3)o2)N1O (stereo not given)	proKLK7 act 19 | proKLK7 act conf inactive | EDANS interfere 7.4
Cc1cccc(C)c1-n1nnnc1C1(C)CN(S(C)(=O)=O)CC(=O)N1Cc1ccc(F)cc1 (stereo not given)	none
CCN1CCN(c2cc(C)c3cc(NC(=S)N4CC(C)CC(C)C4)ccc3n2)CC1 (stereo not given)	proKLK7 act 14 | proKLK7 act conf inactive | EDANS interfere inactive
Oc1ccc(/C=N/N2CCN(c3ccccn3)CC2)cc1	none
N#Cc1c(NC(=O)COC(=O)c2nccnc2N)sc2c1CCCC2	proKLK7 act 17 | proKLK7 act conf 16 | EDANS interfere 13 | EDANS interf inactive
O=C(c1cc(-c2ccco2)nc2ccccc12)N1CCCC(C(F)(F)F)C1 (stereo not given)	proKLK7 act 48 | proKLK7 act conf 66 | EDANS interfere 67
Cc1ccc(NC(=O)c2ccc3c(c2)OCCO3)cc1C	none
C=CCn1c(SCC(=O)OC(C)C)nnc1-c1ccc(C)cc1	none
Nc1ccc(-c2nc3c(ccc4ccccc43)[nH]2)cc1	proKLK7 act 54 | proKLK7 act conf 74 | EDANS interfere 74
CC(=O)Oc1ccc2c3c(c(=O)oc2c1)CCCC3	proKLK7 act 495 | proKLK7 act conf 688 | EDANS interfere 685
COc1ccc2c(c1)CCCN2C(=O)C1CCCN(S(=O)(=O)c2cccc3cccnc23)C1 (stereo not given)	none
CCn1cc(C(=O)OC)c(=O)c2cc(S(=O)(=O)N(C)C3CCCCC3)ccc21	none
Cc1ccc(NC(=O)CSc2nnc(C)n2C2CC2)cc1S(=O)(=O)N1CCOCC1	none
CCC(CC)CC1CN2CCc3cc(OC)c(OC)cc3C2CC1(O)CC (stereo not given)	proKLK7 act 29.7 | proKLK7 act conf 19.8 | EDANS interfere 16.9 | EDANS interf inactive
O=c1oc2c(CN3CCOCC3)c(O)ccc2c2c1CCC2	proKLK7 act 70 | proKLK7 act conf 68 | EDANS interfere 72
C=CCn1c(-c2cccs2)nc2nc3ccccc3nc21	proKLK7 act 22 | proKLK7 act conf 70 | EDANS interfere 82
CCCC1NC(C(=O)O)Cc2c1[nH]c1ccccc21 (stereo not given)	proKLK7 act 13 | proKLK7 act conf inactive | EDANS interfere 7.6
O=S(=O)(Nc1cccc(-c2cn3cccnc3n2)c1)c1ccc(F)cc1	proKLK7 act 58 | proKLK7 act conf 14 | EDANS interfere 14
O=C(NCCN1CCOCC1)c1ccc2c(c1)N(Cc1ccccc1)CCS2	proKLK7 act 21 | proKLK7 act conf inactive | EDANS interfere inactive
CCOC(=O)c1ccc(N2C(=O)c3n[nH]c(C)c3C2c2cccnc2)cc1 (stereo not given)	none
CCCCNC(=O)C1(C)CCN1C(=O)c1ccc(F)c(C)c1 (stereo not given)	none
O=C(C1CCCCC1)n1ccc2ccc(-c3ccc4ccn(Cc5ccccc5)c4c3)cc21	none
COc1ccc(NC(=O)c2ccc(S(=O)(=O)N3CC(C)CC(C)C3)cc2)cc1S(N)(=O)=O (stereo not given)	proKLK7 act 18 | proKLK7 act conf 24 | EDANS interfere 14 | EDANS interf inactive
